Source: PubChem BioAssay (National Center for Advancing Translational Sciences (NCATS))
Most compounds without a hit are left out; they make up all but 0.45% or so of the library.
BCR signal inh: inhibitors of chronic active B-cell receptor signaling. ABC-DLBCL IkBa-CBG/CBR reporter, luminescence ratio, 4 h. 0.05% of 340,000 active. Potency, µM (series often up to 46.1 µM), inactives show top-dose activity change, negative = inhibition, most hits filed as inhibitors; active means well fitted inhibition curve with a large enough effect in the signal ratio, with a control signal flat, not every such curve was filed as active; inconclusive means small, poorly fitted or top-dose-only effect, or effect the other way, or a change in a side signal; the % refers to the signal ratio;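 further: plate controls were basal doxycycline-induced cells for no effect and cells given 10 µM MG132 for full effect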
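Compounds up to 46 uM were incubated four hours with TMD8 cells whose green CBG68 luciferase is fused to IkappaBalpha; red CBR luminescence normalised the signal, and concentration-effect curves were fitted to fusion, red and ratio data.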
Apoferritin bind: binds horse apoferritin like a general anesthetic. Potency, µM (highest dose often 77.5 µM), without a hit: at the highest dose activity change, negative = displacement, hits mostly inhibitors. apoferritin/1-aminoanthracene competitive binding, fluorescence. AID 485281. 0.074% of 350,000 active; further: nearly all actives have a fitted effect of over 20% in size
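Steps: apoferritin (10 uM) was premixed with half-saturated 1-AMA in PBS, compounds were pin-transferred, plates stood 10 min at room temperature, fluorescence was read at 380/535 nm, and curves were fitted with a Hill equation.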
B2AR arrestin: recruits beta-arrestin to the human beta2-adrenergic receptor; P07550; beta-arrestin recruitment to beta2AR, cell-based reporter; Potency, µM (highest dose often 46.1 µM), for the others: at the top dose activation, most hits filed as activators; 0.02% of 330,000 active; AID 492947;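 further: 0% = DMSO controls and full agonism = EC100 isoproterenol or metaproterenol; nearly all actives have a fitted effect of over 65% in size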
Pin1 inhibitor: inhibitors of human Pin1; Pin1 FP peptide displacement, HiFluor488, 10 min; Potency, µM (titrated, usually from 115 µM), inactives show top-dose activity, negative = inhibition, hits mostly inhibitors; AID 504891; 0.009% of 390,000 active; Q13526; active means well fitted inhibition curve with a large enough effect in the polarisation, with a control signal flat, not every such curve was filed as active; inconclusive means small, poorly fitted or top-dose-only effect, or effect the other way, or a change in a side signal; inactive means no such curve, though single readings can be large or run the other way; the % refers to the polarisation
Target sequence (Q13526 whole entry, looked up): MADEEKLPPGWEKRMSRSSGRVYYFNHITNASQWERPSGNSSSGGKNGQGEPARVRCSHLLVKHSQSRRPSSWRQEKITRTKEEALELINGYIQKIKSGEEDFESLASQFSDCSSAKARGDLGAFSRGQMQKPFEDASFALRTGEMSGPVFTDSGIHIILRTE
FEN1 inhibitor: inhibitors of human flap endonuclease 1; P39748; Recombinant FEN1 flap cleavage, fluorescence, 15 min; Potency, µM (top dose mostly 114 µM), without a hit: at the highest dose activity change, negative = inhibition, most hits filed as inhibitors; 0.35% of 390,000 active; AID 588795; further: nearly all actives have a fitted effect of over 65% in size
Target sequence (P39748 whole entry, looked up): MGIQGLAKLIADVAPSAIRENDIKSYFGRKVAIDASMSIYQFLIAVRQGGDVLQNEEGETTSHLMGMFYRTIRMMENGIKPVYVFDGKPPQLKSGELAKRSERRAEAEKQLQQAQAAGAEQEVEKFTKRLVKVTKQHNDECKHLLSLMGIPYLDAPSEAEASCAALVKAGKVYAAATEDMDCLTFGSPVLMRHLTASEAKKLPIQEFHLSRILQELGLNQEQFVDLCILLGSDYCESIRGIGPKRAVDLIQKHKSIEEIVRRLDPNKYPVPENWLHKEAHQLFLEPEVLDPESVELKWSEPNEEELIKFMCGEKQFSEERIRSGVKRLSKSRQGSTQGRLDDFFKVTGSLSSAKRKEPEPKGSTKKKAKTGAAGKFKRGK
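Enzyme 10 nM, 15 min RT preincubation with compound; start with substrate 50 nM final; reads at 0 and 15 min; qHTS titration, four-parameter Hill fit.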
PGK inhibitor: inhibitors of T. brucei phosphoglycerate kinase; P07378; PGK/GAPDH coupled, Kinase-Glo luminescence, 60 min; Potency, µM (titrated, usually from 57.5 µM), for inactives: top-dose activity change, negative = inhibition, actives largely listed as inhibitors; 0.043% of 380,000 active; AID 602233; further: nearly all actives have a fitted effect of over 60% in size
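Luminescent ATP detection (Kinase-Glo Plus) follows a 60-minute room-temperature incubation, with wells lacking PGK as controls. Buffer: 100 mM TEA (pH 7.6), 5 mM MgCl2, 0.01% Tween-20. Coupling enzyme GAPDH (100 nM final) supplies unstable 1,3-BPG in-well.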
Starred values were filed as active, the others as inactive; i = inactive; ? = inconclusive; / = no result given; [ ] = another dose, or the depositor's remark. Unless noted, the call rests on the fitted dose curve; in most records, active means well fitted curve in the direction sought with a large enough effect; inconclusive means small, poorly fitted or top-dose-only effect, or another doubt; inactive means no such curve, though single readings can be large; an effect the other way counts as inactive or inconclusive. Unless noted, on the % scale 0 is the no-effect control and ±100 the full control effect; potency means the concentration at half of the fitted maximal effect.

SMILES	BCR signal inh	Apoferritin bind	B2AR arrestin	Pin1 inhibitor	FEN1 inhibitor	PGK inhibitor
COc1cc(/C=C2/SC(=S)N(Cc3ccccc3)C2=O)cc(Cl)c1O	?	-1%	-1%	?	?	1%
CN(C)c1cccc(-c2ncc(F)c(N3CCC(C(N)=O)CC3)n2)c1	/	/	/	-1%	/	/
CCCCCCCCn1c2c(c(=N)c3ccccc31)CCC2	12%	-9%	0%	0%	-14%	-10%
CC(=O)Nc1cccc(OCc2cccc(C3Nc4ccccc4C(=O)N3Cc3ccco3)c2)c1 (stereo not given)	/	/	/	52%	/	/
CC(NC(=O)C1CCN(C(=O)N2CCOc3ccccc32)CC1)c1ccccc1 (stereo not given)	/	16µM*	/	-4%	0%	-7%
CN(C)CCCn1c2c3ccccc3ccc2c2oc(=O)c3ccccc3c21	/	/	/	-7%	3.2µM*	i
Cc1ccc(C(=O)/C=C/N(C)C)o1	5%	-22%	0%	-1%	-8%	i
CC(C)(C)n1ncc2c(=O)n(Cc3cccc(OC(F)F)c3)cnc21	/	/	/	/	-1%	/
Cc1ccc(S(=O)(=O)N(CC(O)Cn2c3ccccc3c3ccccc32)c2cccc(C(=O)N(C)C)c2)cc1 (stereo not given)	/	-16%	/	?	89µM*	-6%
COc1cc(C(=O)NC2CCN(C)CC2)ccc1Nc1ncc2c(n1)N(Cc1ccccc1)CCC(=O)N2C	/	/	/	-1%	?	6%
COc1ccc(C(=O)OCC(=O)Nc2ncc([N+](=O)[O-])s2)cc1OC	?	/	-2%	/	35µM*	?
COc1ccc(C2=Nn3c(nnc3-c3ccccc3C(F)(F)F)SC2)cc1OC1CCOC1 (stereo not given)	-14%	/	0%	-16%	-19%	6%
COC(=O)CCC(=O)OC1(C)C(=O)C2=COC(c3ccc(OC)cc3)=CC2=C(Br)C1=O (stereo not given)	?	?	0%	?	35µM*	16µM*
COc1ccccc1C(=O)Nc1nc2ccccc2[nH]1	?	-2%	0%	1%	-1%	7.9µM*
O=C(CCCN1C(=O)/C(=C\c2ccco2)SC1=S)Nc1ccc(O)cc1C(=O)O	1%	6%	0%	?	50µM*	?
CC1CCCN(C(=S)SCC(=O)c2cc(Br)cc(Br)c2O)C1 (stereo not given)	1%	?	0%	?	50µM*	i
C(=C\c1ccnc2ccccc12)/c1ccc(N2CCN(c3ccc(/C=C/c4ccnc5ccccc45)cc3)CC2)cc1	/	/	/	/	-12%	/
COC1=C(N)C(=O)c2nc(-c3nc(C(=O)O)c(C)c(-c4ccc(OC)c(OC)c4O)c3N)ccc2C1=O	?	-7%	-2%	?	4µM*	?
C=C(C)C(=O)OC1(C(F)(F)F)Oc2cc(C)ccc2NC1=O (stereo not given)	?	18µM*	?	0%	-2%	-6%
COc1ccc(-c2ccc(CCC(=O)O)n2-c2ccccc2O)cc1	16µM*	-17%	0%	14%	-22%	2%
COC(=O)c1sccc1NC(=S)N1CCN(c2cccc(C)c2C)CC1	6%	4%	0%	8%	8%	i
CC1CC(=O)c2c(cc3c(-c4c(O)cc(O)c5c(O)c6c(cc45)OC(C)CC6=O)c(O)cc(O)c3c2O)O1 (stereo not given)	?	?	0%	?	14µM*	-17%
O=C(/C=C/c1ccco1)Nc1cccc(C(=O)Nc2ccccc2C(=O)O)c1	?	-1%	0%	?	50µM*	32µM*
ClC(Cl)(c1nnnn1-c1ccccc1)c1nnnn1-c1ccccc1	0%	-7%	0%	-7%	50µM*	-5%
CNc1cccc(S(=O)(=O)N2CCCN(S(=O)(=O)c3ccc4c(c3)OCCO4)CC2)c1	/	/	/	2%	/	/
SMILES	BCR signal inh	Apoferritin bind	B2AR arrestin	Pin1 inhibitor	FEN1 inhibitor	PGK inhibitor
O=C1c2ccccc2-c2onc3c(N4CCN(CCO)CC4)cc(N4CCN(C(=O)c5ccco5)CC4)c1c23	?	-6%	0%	?	45µM*	-14%
Cc1cnc2ccccc2c1C	/	/	/	/	-4%	/
COc1ccc(C2Nc3ccccc3C(=O)N2Cc2ccc(-c3ccccc3)cc2)cc1COc1ccc(NC(C)=O)cc1 (stereo not given)	/	/	/	-11%	/	/
COc1cccc(NS(=O)(=O)c2ccc3c(c2)CCC(=O)N3)c1	/	/	/	-1%	/	/
O=S(=O)(c1ccc2c(c1)OCCO2)N1CCN(S(=O)(=O)c2cccc3cccnc23)CC1	/	/	/	23%	/	/
O=C(N/N=C/c1ccc(OC(=O)c2ccccc2Cl)cc1)c1ccccn1	-10%	-11%	-1%	13%	4%	-7%
O=C1/C(=C/C=C/c2ccco2)SC(=S)N1c1ccc(O)cc1	0%	-3%	0%	?	14µM*	?
